Each structure is given as a SMILES string. Active and inactive are the calls of the source. Unless noted, no rule for the calls is given here.

Experiment [1] has as its system XIP peptide (Xip251-270) binding. The experiment can be described thus: XIP fragment 251-270 binding compounds – biochemical, small-molecule microarray, fluorescence 635/667 nm, 0.1 µg/mL protein, primary screen (AID 1182). As to conditions: fluorescent protein binding, 635 nm, higher = more signal, called active from +8 up or from −8 down.
The test system of another experiment is XIP peptide (Xip251-270). The experiment can be described thus: compounds binding XIP fragment 251-270 – biochemical, small-molecule microarray, fluorescence 635/667 nm, 0.5 µg/mL protein, primary screen (AID 1183). As to conditions: fluorescence 635 nm, higher = more signal.
Experiment [2] in a line: blood-stage malaria parasite viability loss – strain 3D7, DAPI fluorescence, 100 nL, primary screen (AID 1184).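 Also: parasites grown inside human red blood cells in medium with human serum.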 As to conditions: P. falciparum 3D7 growth, 3 d, higher = more signal.
The target of experiment [3] is Homeobox protein Hox-A13 (Mus musculus) (UniProt Q62424). Nature of the experiment: disruptors of Hoxa13 oligonucleotide interaction – biochemical, fluorescence polarization, labeled oligonucleotide, primary screen (AID 1185). As to conditions: Hoxa13:DNA binding, 15 min, higher = more signal, called active from +8 up or from −8 down.
Chain of Homeobox protein Hox-A13 (Mus musculus) (Q62424 whole entry, looked up): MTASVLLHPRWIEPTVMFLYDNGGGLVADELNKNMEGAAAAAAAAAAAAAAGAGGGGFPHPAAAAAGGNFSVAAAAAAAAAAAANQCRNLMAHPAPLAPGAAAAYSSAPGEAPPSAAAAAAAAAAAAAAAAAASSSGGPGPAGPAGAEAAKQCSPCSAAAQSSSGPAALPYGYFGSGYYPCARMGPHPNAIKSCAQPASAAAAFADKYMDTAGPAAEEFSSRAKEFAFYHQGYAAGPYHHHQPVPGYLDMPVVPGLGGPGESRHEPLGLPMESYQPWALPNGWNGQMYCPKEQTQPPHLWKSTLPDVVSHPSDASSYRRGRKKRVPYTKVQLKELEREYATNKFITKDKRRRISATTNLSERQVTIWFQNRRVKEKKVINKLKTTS
Experiment [4] can be described thus: blockers of DNA damage checkpoint Chk1 activation – imaging, HeLa, hydroxyurea, phospho-Chk1 antibody, percent positive cells, primary screen (AID 1186). As to conditions: hydroxyurea-induced phospho-Chk1 immunofluorescence imaging, higher = more signal.
Experiment [5] is described as follows: blockers of DNA damage checkpoint Chk1 activation – imaging, HeLa, hydroxyurea, phospho-Chk1 nuclear intensity, primary screen (AID 1187). As to conditions: hydroxyurea-induced phospho-Chk1 immunofluorescence imaging, higher = more signal.

`COCCOC(=O)N1C(=O)[C@@]2(c3cc(C#CCC(C(=O)OC)C(=O)OC)ccc31)[C@H](C(=O)N1CCCCCCC1)[C@H]1C(=O)O[C@H](c3ccccc3)[C@H](c3ccccc3)N1[C@@H]2c1ccc(OCCO)cc1`: the composite z-score is 0.968 (inactive) in experiment [1] and 0.746 in the experiment with XIP peptide (Xip251-270). Moreover, the z-score was -1.79 in experiment [2], -15.8 (active) in experiment [3], -0.479 (inactive) in experiment [4] and -0.719 (inactive) in experiment [5].
`CCOC(=O)C[C@H]1[C@H](OC(=O)c2ccccc2-c2ccccc2)[C@@H](NC(=O)c2ccc3ccccc3c2)c2cc(OCCCO)ccc2N1C(=O)c1ccc2ccccc2n1`: the values for the composite z-score (in experiment [1]; with XIP peptide (Xip251-270)) were 0.157 (inactive) and 0.171, respectively. The z-score is -0.34 in experiment [2], -2.08 (inactive) in experiment [3], 0.308 (inactive) in experiment [4] and -0.334 (inactive) in experiment [5].
As for `NCCCCCNC(=O)[C@H]1C[C@H]2C(=O)NCC(=O)N2[C@H]1c1cccc(OCCO)c1`, the values for the composite z-score (in experiment [1]; with XIP peptide (Xip251-270)) were 0.228 (inactive) and 0.781, respectively. Besides, the z-score in experiment [2] was 0.222; in experiment [3] it was -1.68 (inactive); in experiment [4] it was 0.0838 (inactive); in experiment [5], 0.179 (inactive).
As to `COCCOC(=O)N1C(=O)[C@@]2(c3cc(C#CCNC(N)=O)ccc31)[C@H](c1ccccc1OCCO)N1[C@H](c3ccccc3)[C@H](c3ccccc3)OC(=O)[C@H]1[C@@H]2C(N)=O`, the composite z-score in experiment [1] was -0.0949 (inactive); in the experiment with XIP peptide (Xip251-270), 0.467. Further, the z-score in experiment [2] is -0.585; in experiment [3] it was -2.6 (inactive); in experiment [4], 0.0842 (inactive); in experiment [5], -0.266 (inactive).
Regarding `C=C(COC)C(=O)CC[C@@H](OC(=O)c1cccnc1)c1ccc(CO)o1`, the composite z-score in experiment [1] was 0.457 (inactive); in the experiment on XIP peptide (Xip251-270), 0.496. The z-score was -0.469 in experiment [2], -4.3 (inactive) in experiment [3], 0.201 (inactive) in experiment [4] and 0.679 (inactive) in experiment [5].
For the compound `CC(=O)C1=CCC(c2ccccc2)N(S(=O)(=O)c2ccc(C)cc2)C1` (configuration not stated), the composite z-score is 0.651 (inactive) in experiment [1] and 0.473 in the experiment on XIP peptide (Xip251-270). The z-score in experiment [2] is -1.33; in experiment [3] it was -3.89 (inactive); in experiment [4], 0.532 (inactive); in experiment [5], 0.216 (inactive).
As for `CC(c1ccccc1)C(O)C1C=CC2C(=O)NC(=O)C2N1Nc1ccccn1` (configuration not stated), the figures for the composite z-score (in experiment [1]; with XIP peptide (Xip251-270)) were 0.197 (inactive) and 0.676, respectively. Moreover, the z-score in experiment [2] was 0.196; in experiment [3] it was -1.82 (inactive); in experiment [4], 0.651 (inactive); in experiment [5] it was 0.136 (inactive).
On to `COc1ccc(C(O)C2C=CC3C(=O)N(C)C(=O)C3N2Nc2ccccc2)cc1OCc1ccccc1` (configuration not stated), for which the results for the composite z-score (in experiment [1]; with XIP peptide (Xip251-270)) were 0.492 (inactive) and 0.879, respectively. In addition, the z-score in experiment [2] is 0.039; in experiment [3] it was -4.69 (inactive); in experiment [4] it was 0.593 (inactive); in experiment [5], 0.344 (inactive).
With `COc1ccc(C#Cc2ccc3c(c2)[C@]2(C(=O)N3)[C@H](c3ccc(O)cc3)N3[C@H](c4ccccc4)[C@H](c4ccccc4)OC(=O)[C@H]3[C@@H]2C(=O)NC[C@H](O)c2ccccc2)cc1`, the composite z-score was 0.265 (inactive) in experiment [1] and 0.707 in the experiment on XIP peptide (Xip251-270). Further, the z-score is -1.05 in experiment [2], -0.173 (inactive) in experiment [3], 0.0646 (inactive) in experiment [4] and 0.385 (inactive) in experiment [5].
Regarding `C=CCC(OC(C)=O)[C@@H]1[C@@H](N(Cc2cccc3ccccc23)C(=O)c2ccc(C)cc2)c2cc(OCCCO)ccc2N1C(=O)Cc1ccc(OC)cc1` (some centres not stated), the composite z-score in experiment [1] was -0.262 (inactive); with XIP peptide (Xip251-270) it was -0.241. Also, the z-score in experiment [2] was -0.805; in experiment [3], -0.287 (inactive); in experiment [4] it was -0.446 (inactive); in experiment [5], -0.126 (inactive).
For the compound `C=C(CCCC)/C(=C/C[C@H](OC(C)=O)c1ccc(CO)o1)c1cnc2ccccc2c1`, the figures for the composite z-score (in experiment [1]; in the experiment on XIP peptide (Xip251-270)) were 0.0563 (inactive) and 0.515, respectively. Besides, the z-score in experiment [2] was -0.867; in experiment [3], -5.74 (inactive); in experiment [4], 0.0298 (inactive); in experiment [5] it was -0.0373 (inactive).
Turning to `C=C(C(=O)CC[C@H](OC(C)=O)c1ccc(OCCO)cc1)C(C)C`, the figures for the composite z-score (in experiment [1]; in the experiment on XIP peptide (Xip251-270)) were 0.0512 (inactive) and 0.601, respectively. Further, the z-score is -2.57 in experiment [2], -3.14 (inactive) in experiment [3], 0.772 (inactive) in experiment [4] and -0.0365 (inactive) in experiment [5].
`COCCOC(=O)N1C(=O)[C@@]2(c3ccccc31)[C@H](c1ccc(O)cc1)N1[C@H](c3ccccc3)[C@H](c3ccccc3)OC(=O)[C@H]1[C@@H]2C(=O)N1CCc2cc(OC)c(OC)cc2C1`: the composite z-score in experiment [1] is 1.46 (inactive); in the experiment on XIP peptide (Xip251-270), 0.794. Moreover, the z-score in experiment [2] was -1.27; in experiment [3], -1.87 (inactive); in experiment [4], 0.043 (inactive); in experiment [5] it was 0.361 (inactive).
Take `Cc1ccc(S[C@]2(C(=O)NC3CC3)CC(=O)N(C3CCCCC3)[C@@H]2c2ccc(CO)cc2I)cc1`: the composite z-score was 1.01 (inactive) in experiment [1] and 0.784 in the experiment with XIP peptide (Xip251-270). Also, the z-score was -1.34 in experiment [2], -4.11 (inactive) in experiment [3], -0.0105 (inactive) in experiment [4] and 0.06 (inactive) in experiment [5].
Take `CCOC(=O)C[C@H]1[C@H](OC(=O)c2ccc(-c3ccccc3)cc2)[C@@H](NC(=O)c2ccc(-c3ccccc3)cc2)c2cc(OCCCO)ccc2N1C(=O)Cc1ccc(OC)cc1`: the figures for the composite z-score (in experiment [1]; in the experiment on XIP peptide (Xip251-270)) were -0.548 (inactive) and -0.057, respectively. The z-score in experiment [2] was 0.555; in experiment [3], -1.54 (inactive); in experiment [4], -0.0323 (inactive); in experiment [5], 0.107 (inactive).
As for `COc1ccc(C#Cc2ccc3c(c2)[C@]2(C(=O)N3)[C@H](C(=O)NC[C@H](O)c3ccccc3)[C@H]3C(=O)O[C@H](c4ccccc4)[C@H](c4ccccc4)N3[C@@H]2c2ccc(OCCO)cc2)cc1`, the composite z-score in experiment [1] was -0.0969 (inactive); in the experiment on XIP peptide (Xip251-270) it was 0.715. In addition, the z-score was -1.06 in experiment [2], -0.878 (inactive) in experiment [3], 0.63 (inactive) in experiment [4] and 0.886 (inactive) in experiment [5].
Turning to `CC(C)(C)N1CC=CC23O[C@@H]4C=CCOC(=O)[C@@H]4[C@H]2C(=O)N(CCCCCO)[C@@H]3C1=O` (some centres not stated), the composite z-score was 0.295 (inactive) in experiment [1] and -1.13 with XIP peptide (Xip251-270). Further, the z-score is -0.366 in experiment [2], -4.43 (inactive) in experiment [3], 0.241 (inactive) in experiment [4] and -0.459 (inactive) in experiment [5].
